Measured values from PubChem BioAssay AID463173 (ICCB-Longwood Screening Facility, Harvard Medical School, 2010).
In all, about 52,000 compounds went through this assay and about 1,700 (3.3%) were called active. Only a selection was taken, and actives are over-represented in it overall. Values without a mark were called inactive. No stated cut-off is given here; in the data, active means survival mostly below about 52% (no sharp cut-off); inactive means mostly above about 56%.

These compounds were tested on Wild type (assay: growth inhibition of S. aureus wild type versus tarO mutant, primary screen, teichoic acid synthesis inhibitors, RN4220, OD600 (AID 463173)). Details: S. aureus RN4220 wild type/DeltatarO growth, OD600, 18 h, stronger effect = lower value, screened at 18.75 µg/mL (by protocol).
`COC(=O)c1cc2occc2n1Cc1nc(-c2ccc(C)cc2)oc1C` gave a survival of 48%. `COC(=O)c1cc2sc(C)cc2n1Cc1ccc(Br)cc1F` showed a survival of 76%. Work on `CCOC(=O)c1c(C)oc2ncnc(Nc3ccc(OCC)cc3)c12` yielded a survival of 72%. Work on `NC(=O)CSc1ncc2c(n1)-c1ccccc1N(Cc1ccccc1)S2(=O)=O` yielded a survival of 69%. With `Cc1ccc(Sc2c(C)nn(C(C)(C)C)c2OC(=O)CC(C)C)cc1` the survival was -8% (active). `CCOc1ccc(CNC(=O)c2cc3c(=O)n(Cc4cccs4)ccc3nc2C)cc1` gave a survival of 118%. In the case of `CCCCn1c(C)nc2ccccc21`, the survival is reported as 99%. In the case of `O=c1nc2c(-c3ccc(F)cc3Cl)n[nH]n2c2ccccc12`, the survival is reported as 72%. With `CN(C)c1ccc(C(CNS(=O)(=O)c2ccccc2)N2CCc3ccccc32)cc1` (stereo not given) the survival was 80%. For `COc1ccc(OC)c(NC(=O)c2nc(SCc3ccc(F)cc3)ncc2Cl)c1`, the survival was 100%. `Cc1cc(C)c(S(=O)(=O)N2CCN(Cc3nc4ccc(C)cc4o3)CC2)c(C)c1` gave a survival of 73%. Work on `CCCn1c(SCC(=O)N2CCCC2)nnc1C(C)C` yielded a survival of 105%. Compound `COCCNC(=O)CCCn1c(SCC(=O)Nc2cccc(C)c2)nc2c(sc3ccccc32)c1=O` has a survival of 86%. Compound `O=C(Cn1ncn2c(cc3sccc32)c1=O)NCCc1ccccc1` has a survival of 85%. For `CCC(C)(C)C(=O)Nc1nnc(COC)s1`, the survival was 122%. `NS(=O)(=O)c1ccc(Nc2nc3nonc3nc2Nc2ccc(S(N)(=O)=O)cc2)cc1` was tested, and the survival was 109%. Compound `Cc1cc(N2CCC(C(=O)N(CC(C)C)CC(C)C)CC2)n2nc(C)c(-c3ccc(Cl)cc3)c2n1` has a survival of 91%. With `O=C(CSc1n[nH]c(-c2ccccc2Cl)n1)NCc1ccc(F)cc1` the survival was -6% (active). `CCCCOc1ccc(CNC(=O)c2cnc3sc(N4CCC(C)CC4)nn3c2=O)cc1` showed a survival of 127%. Compound `Cc1ccc(C)c(N2CCN(S(=O)(=O)c3ccc4[nH]c5c(c4c3)CCCCC5)CC2)c1` has a survival of 89%. `Cc1c(Cl)cccc1NC(=O)CCS(=O)(=O)c1ccc2c(c1)CC(=O)N2C` was tested, and the survival was 85%. `CCOc1ccc(C(CC(=O)Nc2cc(C)c(Cl)cc2OC)N2Cc3ccccc3C2=O)cc1OC` (stereo not given) gave a survival of 65%. In the case of `Nc1ccc(N2CCN(c3ncc(C(F)(F)F)cc3Cl)CC2)c(C(F)(F)F)c1`, the survival is reported as -14% (active). Compound `Cc1ccc(C)c(N2CCN(C(=O)c3cc(C)nc4c3c(C)nn4-c3ccccc3)CC2)c1` has a survival of 134%. For `COc1cc(Cl)c(C)cc1NC(=O)Cn1cc(S(=O)(=O)N2CCN(c3ccccc3F)CC2)c2ccccc2c1=O`, the survival was 68%. Work on `C#CC(C)(CC)NC(=O)Cn1nnc(-c2ccc(OCc3ccccc3Cl)cc2)n1` (stereo not given) yielded a survival of 74%. With `Cc1ccc2nc(/C(C#N)=C/c3cccc(Br)c3)[nH]c2c1` the survival was -11% (active). Work on `COc1ccc(-c2cn3c(n2)sc2cc(C(=O)Nc4cc(OC)cc(OC)c4)ccc23)cc1` yielded a survival of 98%. Compound `Cc1ccc(C(=O)N2CCC(C)CC2)cc1NC(=O)c1nsc2ccccc12` has a survival of 80%. In the case of `CC1=C(c2ccc(C(C)C)cc2)S(=O)(=O)NC1=NCc1ccccc1Br`, the survival is reported as 82%. In the case of `COc1ccc(C(=O)N2CCN(C(=O)COc3ccccc3)CC2)cc1OC`, the survival is reported as 79%. In the case of `O=C(NC1CC2CCCC(C1)N2CC(=O)N1CCCc2ccccc21)c1ccccc1` (stereo not given), the survival is reported as 97%. In the case of `Cc1cccc(-c2nc(SCc3ccc(Br)cc3)n3[nH]c(=O)cc3n2)c1`, the survival is reported as 83%. With `Nc1n[nH]c(N)c1N=Nc1ccc(Cl)cc1` the survival was 107%. `COc1ccc(NC(=O)Cn2c(=O)n(Cc3nc(C)no3)c(=O)c3cc4c(cc32)OCO4)cc1OC` was tested, and the survival was 70%. In the case of `COc1ccc(-c2cccc(NS(=O)(=O)c3ccc(C)s3)c2)nn1`, the survival is reported as 91%. `CCCn1c2ccccc2c2cnn(CC(=O)NCCCN3CCCCC3)c(=O)c21` was tested, and the survival was 78%. With `COc1ccc(CNC(=O)CCCn2nc(C)c3c(C)n(-c4ccc(C)cc4)nc3c2=O)cc1OC` the survival was 71%. With `CCOc1ccc(C(=O)Nc2cccc(C(=O)OCc3cc(=O)n4nc(C5CC5)sc4n3)c2)cc1` the survival was 51%. With `Cc1cc(C)c(-c2n[nH]c3c2C(c2ccccc2F)N(Cc2ccco2)C3=O)c(O)c1` (stereo not given) the survival was 8% (active). `CCOc1ccc(-c2cc(-c3nc(-c4cc(OC)c(OC)c(OC)c4)no3)[nH]n2)cc1` showed a survival of 123%. In the case of `CCCCN(CC)C(=O)Cn1ncc2c3ccccc3n(CCC)c2c1=O`, the survival is reported as 98%. With `CC(Oc1ccc(F)cc1)C(=O)N1CCC(c2nc3ccccc3s2)CC1` (stereo not given) the survival was 80%. `COc1ccc(OC)c(C2c3c(-c4ccc(Br)cc4)n[nH]c3C(=O)N2c2ccc(Cl)cc2)c1` (stereo not given) gave a survival of 77%. `CCc1ccc(-n2nc(C)c3c(C(=O)Nc4ccc(Cl)cc4)cc(C)nc32)cc1` showed a survival of 53%. `Oc1c(C(c2ccccc2)N2CCC3(CC2)OCCO3)sc2nc(-c3ccco3)nn12` (stereo not given) was tested, and the survival was 73%. With `Cc1ccc(OC(=O)c2cc(-c3ccc4c(c3)OCCO4)on2)c(C)c1` the survival was -6% (active). `CCn1c2c(c(=O)n3ncc(C(=O)Nc4ccc(Cl)cc4C)c13)CN(Cc1ccc(OC)cc1)CC2` showed a survival of 76%. With `Cc1ccc(OC(=O)c2cc(-c3ccc(Cl)cc3)on2)c(C)c1` the survival was 93%. For `Cc1cccc(N2CCN(S(=O)(=O)c3ccc4c(c3)CCCN4C(=O)C3CCC3)CC2)c1C`, the survival was 86%. With `Cc1cccc(OCC(=O)N2CCC(c3nc4ccccc4o3)CC2)c1C` the survival was 72%. `O=C(Nc1cc(C(F)(F)F)ccc1Cl)c1cc(S(=O)(=O)NCc2ccccc2)ccc1F` was tested, and the survival was 14% (active). `COC(=O)c1cc(S(=O)(=O)NCC2CCN(Cc3cccc(F)c3)CC2)c[nH]1` was tested, and the survival was 90%. For `Cc1ccc(OC(=O)c2cc(-c3ccc4c(c3)OCCO4)on2)cc1C`, the survival was -7% (active). In the case of `O=C1N(Cc2ccccc2Cl)c2ccccc2C1(O)c1c[nH]c2ccccc12` (stereo not given), the survival is reported as 84%. `Cc1nc(-c2ccccc2)sc1CCNC(=O)C(=O)Nc1ccc(F)c(Cl)c1` was tested, and the survival was 1% (active). For `COc1cc(C2C(=O)N(C3CCCCC3)CC(=O)N2CCC2=CCCCC2)ccc1OC(C)C` (stereo not given), the survival was 135%. With `COc1ccccc1C(=O)Nc1ccc(-c2nc3ccccc3s2)c(C)c1` the survival was 82%. In the case of `COc1ccc(-c2nc(CSCC(=O)N3CCN(c4cccc(C)c4C)CC3)c(C)o2)cc1OC`, the survival is reported as 22%. In the case of `COC(=O)c1ccccc1NC(=O)c1ccc(-c2nc(COc3ccccc3)c(C)o2)cc1`, the survival is reported as 135%. `CCN(C(=O)c1cn(-c2ccc(OC)cc2)c(=O)c2ccccc12)c1cccc(Cl)c1` was tested, and the survival was 119%. For `COCCn1c(SCC(=O)c2c[nH]c3ccccc23)nc2cc(C(=O)NC(C)C)ccc2c1=O`, the survival was 14% (active). `CCc1nc(NCCCO)c2nnn(Cc3ccccc3F)c2n1` gave a survival of 106%. With `Cc1cn(C)c(CC(=O)NCc2ccc(Cl)cc2)c1C(=O)O` the survival was 66%. `Cc1ccccc1CN1CCCN(CC(=O)Nc2c(C)cccc2C)S1(=O)=O` gave a survival of 66%. For `CCCN(CCC)S(=O)(=O)c1ccc(C(=O)N2CCn3c4c(c5cc(C)ccc53)CCCC42)cc1` (stereo not given), the survival was 82%. In the case of `COc1cc(C)cc2oc(=O)c(CC(=O)NCCc3ccc(Cl)cc3)c(C)c12`, the survival is reported as 118%. `CCOc1cc(C(=O)Nc2cccc3cccnc23)cc(OCC)c1OCC` was tested, and the survival was 23%. `Cc1ccc(C)c(N2CCN(C(=O)c3cn(CC(C)C)c(=O)c4c3c3ccccc3n4C)CC2)c1` was tested, and the survival was 17% (active). In the case of `CCC(C)c1ccc(OCC(=O)Nc2cccc3ccc(C)nc23)cc1` (stereo not given), the survival is reported as -12% (active). Compound `CCOc1ccc(-c2nn(-c3ccc(F)cc3)c3c2cnc2ccc(F)cc23)cc1` has a survival of 86%. `COc1ccccc1NC(=O)Cn1nnc(C(=O)Nc2ccccc2Br)c1N` gave a survival of 85%. In the case of `Cc1ccc(CN2C(=O)c3ccccc3CC2(C)C(=O)NC2CCCCC2)cc1` (stereo not given), the survival is reported as 84%. In the case of `COc1cccc(NC(=O)CSc2nc3c([nH]c4ccccc43)c(=O)n2-c2ccccc2)c1`, the survival is reported as 67%. With `Cc1nc2c3ccccc3nc(NNC(=O)CCC(=O)N3CCN(c4ccccc4)CC3)n2n1` the survival was 81%. Compound `COc1ccccc1C(=O)Nc1ccc2nc(SCC(=O)N(C)c3ccccc3)sc2c1` has a survival of 84%. With `CSc1ccc(CCNC(=O)c2cc(C)nc3c2c(C)nn3-c2ccccc2)cc1` the survival was 124%. `CCOC(=O)c1ccc(-n2c(C)nc3c(cnn3-c3ccc(Cl)cc3)c2=O)cc1` was tested, and the survival was 71%. With `COc1ccc(Nc2nc(-c3ccccc3F)nc3ccccc23)cc1OC` the survival was 71%. `O=C(Nc1ccc(O)c(-c2nc3ccccc3o2)c1)c1ccc(Br)cc1` showed a survival of 88%. In the case of `COc1cc2c(=O)c(C(=O)c3ccc(C)c(C)c3)cn(Cc3ccccc3F)c2cc1OC`, the survival is reported as 127%. `CCOC(=O)c1ccc(N2CCN(c3cccc(OC)c3)CC2)c(NC(=O)Nc2ccc(OCC)cc2)c1` was tested, and the survival was -6% (active). With `CCn1c(N2CCN(C(=O)Nc3ccc(Cl)c(C(F)(F)F)c3)CC2)nc2ccccc21` the survival was 0% (active). Work on `COCCNC(=S)N1CCC(c2nc(-c3ccc(N(C)C)cc3)no2)CC1` yielded a survival of 107%. Compound `O=C(CSc1nc2c([nH]c3ccccc32)c(=O)n1-c1ccccc1)N1CCCCC1` has a survival of 69%. `O=C(c1cccs1)c1cn(CCOc2ccccc2F)c2ccccc12` gave a survival of 75%. In the case of `CC1CCc2onc(C(=O)N3CCN(c4cccc(Cl)c4)CC3)c2C1` (stereo not given), the survival is reported as 88%. `CCOC(=O)c1c(NC(=O)CS(=O)(=O)c2ccc(C)cc2)sc2c1CCCCC2` showed a survival of 87%. In the case of `COC(=O)CSc1nc(N)c(C#N)c(-c2ccccc2)c1C#N`, the survival is reported as 112%. Work on `O=c1cc(O)n(-c2ccccc2)c(=S)[nH]1` yielded a survival of 99%. In the case of `CCOC(=O)c1c(NC(=O)CCCOc2ccc(C(C)(C)C)cc2)sc2c1CCCC2`, the survival is reported as 9% (active). In the case of `Cc1ccc2nc(-c3ccccn3)c(Nc3ccccc3C)n2c1`, the survival is reported as 18% (active). `COc1ccc(OC(C)C(=O)NCc2nc(-c3cccc(C)c3)no2)cc1` (stereo not given) showed a survival of 87%. Work on `O=C(Cn1c(=O)n(Cc2ccccc2)c(=O)c2sc3ccccc3c21)NCc1ccccc1Cl` yielded a survival of 125%. For `Cc1c(-c2cccc(NC(=O)Cc3ccccc3)c2)nc2ncccn12`, the survival was 73%.
